{"source": "PubChem BioAssay (EPA / NIEHS)", "note": "Activity calls are given as the source filed them. Rule for the calls: active = hit-call score of the fitted dose curve at least 0.9, where 1 is the maximum; inactive = score below 0.9."}
{"test": "ATG_AP_1_CIS: Attagene CIS-FACTORIAL HepG2 Assay for human Activator Protein 1 (AP-1) (AID 2282931)", "conditions": "HepG2 Attagene cis-factorial AP-1 reporter mRNA; actives raise or lower the signal", "how_it_was_run": "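HepG2, transient cis-reporter transfection; 24 h; readout RT-PCR/CE fluorescence; DMSO baseline, gain and loss fitted.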"}
{"smiles": "CO[Si](C)(OC)c1ccccc1", "outcome": "inactive"}
{"smiles": "C=CCOC(=O)CCC1CCCCC1", "outcome": "inactive"}
{"smiles": "C=C(C)[C@@H]1CC[C@@H](C)C[C@@H]1O", "outcome": "inactive"}
{"smiles": "CCCCCCCCCCCCCCCCCC(=O)OCC(CC)CCCC", "note": "(stereo not given)", "outcome": "inactive"}
{"smiles": "Clc1sc(Cl)c(Cl)c1Cl", "outcome": "inactive"}
{"smiles": "CN(C)CCCN", "outcome": "inactive"}
{"smiles": "CC(=O)O[C@H](CC(=O)[O-])C[N+](C)(C)C", "outcome": "inactive"}
{"smiles": "CCCC(C)C=O", "note": "(stereo not given)", "outcome": "inactive"}
{"smiles": "CCN(CC)c1ccc2c(-c3ccccc3C(=O)O)c3ccc(=[N+](CC)CC)cc-3oc2c1", "outcome": "inactive"}
{"smiles": "CC1CC(OC(=O)c2ccccc2O)CC(C)(C)C1", "note": "(stereo not given)", "AC50": "69.4 µM (active)"}
{"smiles": "Cc1cccc(C)c1[N+](=O)[O-]", "outcome": "inactive"}
{"smiles": "NNc1nc(-c2ccc(N)cc2)cs1", "outcome": "inactive"}
{"smiles": "CCCCc1ccc(N)cc1", "outcome": "inactive"}
{"smiles": "CCC(C)CCCC(C)(C)O", "note": "(stereo not given)", "outcome": "inactive"}
{"smiles": "CC(CCO)CCCC(C)(C)O", "note": "(stereo not given)", "outcome": "inactive"}
{"smiles": "CC(=O)O[C@]1(C(C)=O)CC[C@H]2[C@@H]3C[C@H](C)C4=CC(=O)CC[C@]4(C)[C@H]3CC[C@@]21C", "outcome": "inactive"}
{"smiles": "CC[C@]12CCCN3CCc4c(n(c5ccccc45)[C@@](O)(C(=O)OC)C1)[C@@H]32", "outcome": "inactive"}
{"smiles": "BrC1CCC(Br)C(Br)CCC(Br)C(Br)CCC1Br", "note": "(stereo not given)", "AC50": "36.2 µM (active)"}
{"smiles": "CCCCCCCCC=O", "outcome": "inactive"}
{"smiles": "Nc1cc(N)cc(C(=O)O)c1", "outcome": "inactive"}
{"smiles": "ClCCCl", "outcome": "inactive"}
{"smiles": "Cc1ccc(Nc2ccc(O)c3c2C(=O)c2ccccc2C3=O)cc1", "outcome": "inactive"}
{"smiles": "c1ccc2sc(SN(C3CCCCC3)C3CCCCC3)nc2c1", "AC50": "11.9 µM (active)"}
{"smiles": "COc1nc(C)nc(N)n1", "outcome": "inactive"}
{"smiles": "COc1cc(C=O)ccc1OC(=O)C(C)C", "outcome": "inactive"}
